# From the supplement of paper PMC6555819
# System: PPARg:RXRa (NR concentration 180 nM, RXRa partner concentration 90 nM)
# Assay: PBM binding z-score (relative to random genomic background probes); higher = stronger binding; sequences stand for … in GC…GCGATTGACAGCGTAGAATGAAGG
# Procedure, shortened: (§1)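 Scanned fluorescence from custom Agilent 4×180K protein-binding microarrays was regression-normalized. Binding z-scores use random background probes as reference. Ligand-free nuclear receptor dimers were incubated on the arrays for 1 h and detected with antibodies against each partner (one per run).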
row,Sequence,PBM binding z-score
1,TCAAGTTGGTCAAAGGTCACACACTCGAAATGCG,11.2
2,ACTAGCAGGCCAAGGATCACTCAAGATTAGTCCG,2.12
3,ACTTACGGGTCAGCGAGGTTATAGCACGCGTATA,3.94
4,TCTATCAGTTGATTAGGGCAACCGAAACAGCGGA,0.346
5,CCTTACGGGTCACTCCAGGTTATGGCATCGGAGT,3.15
6,CCTTACGGGTCAAGGTTACAGCACGGGTGGTACG,5.13
7,CGTCCAAGGTCAAGGTCAGTGACAGAGACTCGAA,6.3
8,ATCTCTAGGGAAAGTTCAGTGAAAGATCGATAGA,0.591
9,ACAGACAGGTGATGAAGGTAACCCAGGCTATCAT,0.814
10,TCATATAGGTAAATGCGAGGTGAAAGTCCGATCT,1.06
11,CAAACTAGGTCACAGAGGTCAAAGGCCGTGCGTA,10.5
12,CCTAGTTGGTGAGGAGGTCACACACCGGATATGA,2.06
13,CCTGCTAGGTCATGGTCAGCTAATCTACAGTATG,2.37
14,ATATGTAAGTTACATCCGGGTCATTCAGGCTATG,1.41
15,TCTTGTAGATCAGCAGGTTAAGACAGCTGGCCAA,-0.112
16,TCTGCTAGGTCATTTGGTCAGCTAACGAGCTGCC,1.97
17,CCTACTGGGCCACGAAAGGTCAGTGATTCAGTGA,3.77
18,CCTACTGGGCCAAGGTCATTTATCAGTCAAAGCA,4.1
19,ATATGTAGGTTACATCCGGGTCCTTCAGGCTATG,5.07
20,AGAATGAGGTTATACGTAGATTAGGGAAGAAAGT,2.37

row,Sequence,PBM binding z-score
1,CCTAGTTGGTCAAGGTCAGACACGCTATAGGTAC,1.85
2,TGATTGAGGTTAAAGATCAGGGAACGTGGCGTCG,5.23
3,CCTGCTACGTCAATGGTCAGCTAAAGCAGCTCGC,-0.37
4,ACTATTAGTTGACTTAGGGCGACCGATACGACGC,0.88
5,ATCTCTAGGTAAACTTCAGTGAAAGATCGATAGA,0.488
6,CTACCAAGGTGAACACGGTCGTTGATTACTATTC,0.647
7,ATCTCTAGGTTACCAAGTTCAGTGAATGCCGAAC,1.82
8,CCTAGGAGGACAGAAGGTCAGAGCTGTCCGCTTT,0.741
9,AGTCAAAGTTCAGGACGAGGTGACGTAAAGCACG,4.83
10,CCTACTGGTCCATTCAGAGGTCATTGATCATATG,0.652
11,ACTATTAGTTGGCTTAGGGCAACCGATACGACGC,0.739
12,TCTGCTAGGTCAACGATGGTGAGCTAATCTGCTA,2.17
13,ATATGTAGGTTACATCCGTGTCATTCAGGCTATG,5.07
14,ACTATTGGTTGACTTAGGGCAACCGATACGACGC,0.718
15,GCTAGCAGGCCATTTGGGTCACGCAATGACGGGC,1.32
16,CGTCAAAGTTCAAGGTAACGTATCAGAAAGCAGC,4.11
17,CGTCAAAGTTCAACTAAGGTATCGTAAAGCACGC,4.83
18,CCTTACGCGTCACTCCAGGTTATAGCATCGGAGT,0.559
19,CCTCGGAGGACAGAATGTCAGAGCTGTCCGCTTT,-0.416
20,CCGACTGGGGCAAAAGGTTACCATAAGCCAGCCC,4.13

# System: PPARg:RXRa 270nM:90nM, anti-RXR (NR concentration 270 nM, RXRa partner concentration 90 nM)
# Assay: as above
# Procedure, shortened: as §1
row,Sequence,PBM binding z-score
1,TCAAGTTGGTCAAAGGTCACACACTCGAAATGCG,9.6
2,ACTAGCAGGCCAAGGATCACTCAAGATTAGTCCG,3.37
3,ACTTACGGGTCAGCGAGGTTATAGCACGCGTATA,4.15
4,TCTATCAGTTGATTAGGGCAACCGAAACAGCGGA,1.61
5,CCTTACGGGTCACTCCAGGTTATGGCATCGGAGT,3.76
6,CCTTACGGGTCAAGGTTACAGCACGGGTGGTACG,5.27
7,CGTCCAAGGTCAAGGTCAGTGACAGAGACTCGAA,6.48
8,ATCTCTAGGGAAAGTTCAGTGAAAGATCGATAGA,1.84
9,ACAGACAGGTGATGAAGGTAACCCAGGCTATCAT,0.0501
10,TCATATAGGTAAATGCGAGGTGAAAGTCCGATCT,2.53
11,CAAACTAGGTCACAGAGGTCAAAGGCCGTGCGTA,8.37
12,CCTAGTTGGTGAGGAGGTCACACACCGGATATGA,3.07
13,CCTGCTAGGTCATGGTCAGCTAATCTACAGTATG,2.98
14,ATATGTAAGTTACATCCGGGTCATTCAGGCTATG,1.44
15,TCTTGTAGATCAGCAGGTTAAGACAGCTGGCCAA,1.46
16,TCTGCTAGGTCATTTGGTCAGCTAACGAGCTGCC,3.11
17,CCTACTGGGCCACGAAAGGTCAGTGATTCAGTGA,3.87
18,CCTACTGGGCCAAGGTCATTTATCAGTCAAAGCA,4.33
19,ATATGTAGGTTACATCCGGGTCCTTCAGGCTATG,4.1
20,AGAATGAGGTTATACGTAGATTAGGGAAGAAAGT,2.4

row,Sequence,PBM binding z-score
1,CCTAGTTGGTCAAGGTCAGACACGCTATAGGTAC,2.26
2,TGATTGAGGTTAAAGATCAGGGAACGTGGCGTCG,5.82
3,CCTGCTACGTCAATGGTCAGCTAAAGCAGCTCGC,-0.498
4,ACTATTAGTTGACTTAGGGCGACCGATACGACGC,0.00253
5,ATCTCTAGGTAAACTTCAGTGAAAGATCGATAGA,0.399
6,CTACCAAGGTGAACACGGTCGTTGATTACTATTC,0.659
7,ATCTCTAGGTTACCAAGTTCAGTGAATGCCGAAC,1.97
8,CCTAGGAGGACAGAAGGTCAGAGCTGTCCGCTTT,2.08
9,AGTCAAAGTTCAGGACGAGGTGACGTAAAGCACG,5.11
10,CCTACTGGTCCATTCAGAGGTCATTGATCATATG,1.92
11,ACTATTAGTTGGCTTAGGGCAACCGATACGACGC,-0.00108
12,TCTGCTAGGTCAACGATGGTGAGCTAATCTGCTA,3.07
13,ATATGTAGGTTACATCCGTGTCATTCAGGCTATG,4.33
14,ACTATTGGTTGACTTAGGGCAACCGATACGACGC,0.153
15,GCTAGCAGGCCATTTGGGTCACGCAATGACGGGC,1.45
16,CGTCAAAGTTCAAGGTAACGTATCAGAAAGCAGC,5.03
17,CGTCAAAGTTCAACTAAGGTATCGTAAAGCACGC,5.57
18,CCTTACGCGTCACTCCAGGTTATAGCATCGGAGT,-0.0823
19,CCTCGGAGGACAGAATGTCAGAGCTGTCCGCTTT,-0.901
20,CCGACTGGGGCAAAAGGTTACCATAAGCCAGCCC,5.64
